# In publication PMC5540273 (PLoS ONE, 2017):
# Columns and labels:
# Conditions in all cases: concentration: 1 μM, replicates: in singlicate; n = 1
# [1] = tested on: T1, SNARK
# T1 construct: gene NUAK2
# [2] = tested on: SNRK
# [3] = tested on: SRC
# [4] = tested on: SRMS
# [5] = tested on: SRPK1
# [6] = tested on: SRPK2
# [7] = tested on: SRPK3
# [8] = tested on: STK16
# [9] = tested on: STK33
# [10] = tested on: STK35
# [11] = tested on: STK36
# [12] = tested on: STK39
# [13] = tested on: SYK
# [14] = tested on: SgK110
# [15] = tested on: T2, TAK1
# T2 construct: gene MAP3K7
# [16] = tested on: TAOK1
# [17] = tested on: TAOK2
# [18] = tested on: TAOK3
# [19] = tested on: TBK1
# [20] = tested on: TEC
# 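Also: KINOMEscan kinase panel screen.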
SMILES,%Inh [1] [%],%Inh [2] [%],%Inh [3] [%],%Inh [4] [%],%Inh [5] [%],%Inh [6] [%],%Inh [7] [%],%Inh [8] [%],%Inh [9] [%],%Inh [10] [%],%Inh [11] [%],%Inh [12] [%],%Inh [13] [%],%Inh [14] [%],%Inh [15] [%],%Inh [16] [%],%Inh [17] [%],%Inh [18] [%],%Inh [19] [%],%Inh [20] [%]
CCOc1nccc(-c2c(-c3ccc(F)cc3)ncn2C2CCNCC2)n1 [SB-249175],82,21,0,34,8,19,1,0,4,0,24,74,32,0,34,100,0,73,23,10
CSc1ccc(NC2=C(c3ccc(Cl)cc3)C(=O)NC2=O)cc1 [SB-317658],12,0,17,3,0,7,9,24,0,0,15,0,3,0,39,18,0,0,0,0
Cn1cc(-c2ccc3c(c2)CCN3C(=O)Cc2cc(F)cc(F)c2F)c2c(N)ncnc21 [GSK2634140],28,8,10,0,34,0,0,0,0,0,0,0,41,0,48,0,0,0,17,0
COc1cccc(NC(=O)NCCNc2ccnc(Nc3ccc(F)cc3)n2)c1 [GSK1379879],0,0,0,0,0,0,3,0,0,1,0,1,20,0,0,0,0,0,13,0
COc1cccc(CC(=O)N2CCc3cc(-c4cn(C)c5ncnc(N)c45)ccc32)c1 [GSK2608899],35,0,18,4,14,0,20,9,2,0,17,22,26,0,43,2,0,3,25,19
CN(C)CCOc1ccc(-c2cc(-c3ccc(Cl)c(O)c3)c(-c3ccncc3)[nH]2)cc1.Cl.Cl [SB-684387],9,9,92.2,3,0,30,0,14,0,0,63,33,2,0,32,0,1,0,28,0
c1ccc(Oc2ccc(Nc3ccnc4cc(-c5ccc(CN6CCCCC6)o5)ccc34)cc2)nc1 [GW567143],9,0,37,94.2,0,0,20,0,99.9,59,0,0,0,0,0,0,0,0,0,41
COc1ccc(NC(=O)c2ccoc2)cc1-c1ccc(C(=O)NCC2CC2)cc1 [GW810437],18,12,10,25,0,0,12,0,0,0,0,10,12,36,18,23,24,15,8,0
